In PubChem BioAssay (Tox21):
Records with an inconclusive call do not appear. Entries that show only a call come without a potency. Active and inactive are the calls of the source. The call rests on the fitted dose curve.

Assay: cAMP Responsive Elements (CRE) small molecule agonists, cell-based qHTS assay (AID 1963590)
Conditions: CRE-bla HEK293T, beta-lactamase FRET ratio, 3 h; series mostly up to 92.4 µM
Source text: U.S. Tox21 Program National Center for Advancing Translational Sciences [NCATS] Division of Preclinical Innovation [DPI] U.S. Environmental Protection Agency [EPA] National Institutes of Environmental Health Sciences [NIEHS] National Toxicology Program [NTP] U.S. Food and Drug Administration [FDA] Tox21 Assay Overview: CREB (cyclic-AMP Responsive Element Binding Protein) is a cellular transcription factor. It binds to certain DNA sequences called cAMP Responsive Elements (CRE) and regulates the transcription of the genes. […] This cell line can be used to find agonists/antagonists of the cyclic AMP signaling pathway. The activation of the report gene under culture conditions can be detected by fluorescence intensity. This cell line has been used to screen the Tox21 10K compound library to identify agonists that induce oxidative stress.
Tox21 Assay Protocol Summary: CRE-bla Hek 293T cells were suspended in assay medium (DMEM containing 10% dialyzed FBS, 0.1 mM NEAA, 1 mM sodium pyruvate and 25 mM HEPES) and dispensed at 2,000 cells/5 uL /well into 1536-well black wall/clear bottom plates using a Multidrop Combi (ThermoFisher Scientific, Waltham, MA) dispenser. After the assay plates were incubated at 37 C/5% CO2 for 18 hrs, 23 nL of compounds dissolved in DMSO, positive controls or DMSO only was transferred to the assay plate by a pintool workstation (Kalypsys, San Diego, CA). After the plates were incubated at 37 C/5% CO2 for 3 hrs, 1 uL of LiveBLAzer B/G FRET substrate (Invitrogen, Carlsbad, CA) was added to each well using Bioraptr Flying Reagent Dispenser (FRD, Aurora Discovery, San Diego, CA). The plates were incubated at room temperature for 2 h.

SMILES	Potency	activation
O=CN1CCOCC1	inactive	–
CCCCCCCCCCCCCCCCCC#N	inactive	–
CCCc1nn(C)c2c(=O)[nH]c(-c3cc(S(=O)(=O)N4CCN(C)CC4)ccc3OCC)nc12	inactive	–
CC(=O)OCC[N+](C)(C)C	inactive	–
Nc1cc(S(=O)(=O)O)ccc1O	inactive	–
CC=C(Cl)Cl	inactive	–
CC(C)=CCC/C(C)=C\C#N	inactive	–
Cc1cc(C(C)(C)C)c(O)c(C)c1CC1=NCCN1	inactive	–
ICCc1ccccc1	inactive	–
CCCCCOC(=O)CCCC	inactive	–
Cc1ccc2cccnc2c1	inactive	–
Cc1cscn1	inactive	–
CC/C(=C\C(=N/O)C(N)=O)C(C)[N+](=O)[O-] (stereo not given)	inactive	–
OCC(O)c1ccccc1 (stereo not given)	inactive	–
C=CS(=O)(=O)O	inactive	–
O=C(Nc1cccc(C2=NCCN2)c1)Nc1cccc(C2=NCCN2)c1	–	-0.37% [at 19 µM] (inactive)
C[C@@H](O)[C@H](N)C(=O)O	–	-0.0351% [at 19 µM] (inactive)
CCCCCCCCOC(C)=O	inactive	–
CCOC(=O)CC(C)O (stereo not given)	inactive	–
O=C(Nc1ccc([N+](=O)[O-])cc1)Nc1ccc([N+](=O)[O-])cc1	inactive	–

SMILES	Potency	activation
COC(C)(C)CCCC(C)CC=O (stereo not given)	inactive	–
COc1ccc(C)cc1[N+](=O)[O-]	inactive	–
O=C1Nc2cc(Cl)ccc2Oc2ccccc21	inactive	–
CCc1cccc(C)c1	inactive	–
CCCCCCCCCCCC(=O)Cl	inactive	–
COc1cc2c3cc1Oc1cc(ccc1O)C[C@@H]1c4c(cc(OC)c(O)c4Oc4ccc(cc4)C[C@@H]3N(C)CC2)CC[N+]1(C)C	inactive	–
BrC/C=C/CBr	–	-0.306% [at 19 µM] (inactive)
CC(C)NNC(=O)c1ccncc1	inactive	–
CC(COC(C)(C)C)OCCCO (stereo not given)	inactive	–
CC[C@H]1OC(=O)[C@H](C)[C@@H](O[C@H]2C[C@@](C)(OC)[C@@H](O)[C@H](C)O2)[C@H](C)[C@@H](O[C@@H]2O[C@H](C)C[C@H](N(C)C)[C@H]2O)[C@](C)(O)C[C@@H](C)C(=O)[C@H](C)[C@@H](O)[C@]1(C)O	inactive	–
COC(=O)CC#N	inactive	–
Nc1nc(N)c(-c2ccccc2)s1	inactive	–
CNCCC(Oc1ccccc1OC)c1ccccc1 (stereo not given)	inactive	–
CCCCC(CC)CN (stereo not given)	inactive	–
Cc1cccc(N(C)C(=S)Oc2ccc3c(c2)CCC3)c1	inactive	–
CC(=O)OCC(=O)[C@@]1(O)CCC2C3CCC4=CC(=O)CC[C@]4(C)C3[C@@H](O)C[C@@]21C (stereo not given in full)	inactive	–
Nc1ccc(S(=O)(=O)O)c(N)c1	inactive	–
CC(=O)Oc1ccc(C(C)=O)cc1	inactive	–
Cc1nc2n(c(=O)c1CCN1CCC(c3noc4cc(F)ccc34)CC1)CCC[C@H]2O	–	-1.39% [at 19 µM] (inactive)
NCCCC[C@H](N[C@@H](CCc1ccccc1)C(=O)O)C(=O)N1CCC[C@H]1C(=O)O	inactive	–
